Compounds without any hit were thinned out: in the full panel of roughly 83,000, 20% have a hit.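 In brief: 96-well plates, 48 h treatment, single concentration, percent growth endpoint.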 Values without a mark were called inactive. Calls of active or inactive are those of the source. The calls were made as follows: active = growth percent below 10; inactive = the rest.
System: SK-MEL-2 melanoma
Assay: NCI-60 one-dose screen, 48 h (100 = growth as untreated, 0 = no growth, -100 = all killed)
Settings: 10 µM unless noted

| Structure (SMILES) | growth |
| --- | --- |
| C=C1C(=O)O[C@H]2[C@H]1CC/C(COC(=O)NCCc1cccc(OC)c1)=C\CC[C@@]1(C)O[C@@H]21 | 68.5% |
| COc1ccccc1OCC(=O)Nc1sc2c(c1C(N)=O)CCC2 | 37.5% |
| CCc1c(C(=O)Nc2ccc3ccccc3c2)[nH]c(C)c1C(C)=O | 87.9% |
| CCC(=O)Oc1ccc2c(c1)CC[C@@H]1[C@@H]2CC[C@]2(C)C[C@H](OC(=O)CC)C[C@@H]12 | 75.1% |
| COC(=O)CCCCN=Cc1c(O)c(O)c(C(C)C)c2cc(C)c(-c3c(C)cc4c(C(C)C)c(O)c(O)c(C=NCCCCC(=O)OC)c4c3O)c(O)c12 | 17.3% |
| COc1ccc2c(c1)C(C)Cc1c(N(C)C)ncnc1N2C (stereo not drawn) | 32.9% |
| Cc1ccc(S(=O)(=O)OCC(=O)Nc2ccc(C(=O)O)c(O)c2)cc1 | 39.5% |
| O=C(O)c1ccc(-n2cc(CNc3ccc(C(F)(F)F)cc3)c(-c3ccccc3)n2)cc1 | 93.8% |
| Cc1cc(C(=O)CSc2nc3ccccc3c(=O)[nH]2)c(C)n1C | 87.9% |
| CC/C=C\C[C@H](O)C/C=C1/C(=O)C(Cl)=C[C@@H]1C/C=C\CCCC(=O)OC | -21% (active) |
| CCSc1nnc(Nc2ccc(C(C)C)cc2)s1 | 41.3% |
| Cc1ccc2nc(-c3c(N)n[nH]c3CCCO)[nH]c(=O)c2c1 | 108% |
| COc1cc(C(=O)N2CCN(C(=O)c3ccco3)CC2)c(N)cc1OCc1ccccc1 | 77.6% |
| O=C(Nc1cccc(Cl)c1)c1cc([N+](=O)[O-])ccc1O | 5.35% (active) |
| O=C(CNC(=O)c1cccc2ccccc12)Nc1ccccc1Oc1ccccc1 | 34.8% |
| Nc1cccc2c1CN(C1CCC(=O)NC1=O)C2=O (stereo not drawn) | 113% |
| Nc1ccc(S(=O)(=O)c2ccc(Cl)cc2)cc1 | 98.4% |
| CNC(=O)c1cc(Oc2ccc3c(c2)sc2nc(-c4ccc(Cl)cc4)cn23)ccn1 | 116% |
| Cc1cc(C)c2c(=O)[nH]c(SCC(=O)Nc3cccc(S(=O)(=O)N(C)C)c3)nc2n1 | 96.5% |
| CSc1ccccc1C#C/C=C\C#Cc1ccccc1N1CCCC1=O | 35.4% |

| Structure (SMILES) | growth |
| --- | --- |
| O=S(=O)(NCCCNc1cc(-c2cn(-c3ccccc3)nc2-c2cccc(O)c2)ccn1)c1ccc(Cl)cc1 | 5.9% (active) |
| CC(=O)Oc1cccc(OC(C)=O)c1OC(C)=O | 103% |
| C=C1C(=O)O[C@H]2[C@H]1CC/C(COC(=O)NCCc1ccc(Br)cc1)=C\CC[C@@]1(C)O[C@@H]21 | 57.8% |
| O=S=Nc1ccc([N+](=O)[O-])cc1 | 98.4% |
| COc1ccc(N=C2NN=C(c3ccc(F)cc3)CS2)cc1OC | 66.4% |
| NC(C(=O)O)C(O)c1ccc(OCc2ccccc2)c(OCc2ccccc2)c1 (stereo not drawn) | 104% |
| CC/C=C\C[C@H]1C/C=C2/C(=O)C(Cl)=C[C@@H]2C/C=C\CCCC(=O)O1 | -44.1% (active) |
| Cc1sc2nc(CSc3nnc(-c4ccco4)o3)[nH]c(=O)c2c1C | 96.4% |
| O=S(=O)(NCCCNc1cc(-c2cn(-c3ccccc3)nc2-c2cccc(O)c2)ccn1)c1cccc2ccccc12 | 62.4% |
| CN(C)c1nc(N)c(N=O)c(N)n1 | 104% |
| O=C1NC(Cc2c[nH]c3ccccc23)C(=O)N1Cc1ccc(Cl)cc1 (stereo not drawn) | 66.3% |
| COC(=O)c1ccc(C)cc1 | 106% |
| COC(=O)CCCCCN=Cc1c(O)c(O)c(C(C)C)c2cc(C)c(-c3c(C)cc4c(C(C)C)c(O)c(O)c(C=NCCCCCC(=O)OC)c4c3O)c(O)c12 | 10.4% |
| O=S(=O)(NCCCNc1nccc(-c2c(-c3ccc(F)c(O)c3)nc3sccn23)n1)c1ccc(Cl)cc1 | 27.7% |
| COc1ncc(-c2ccc3ncnc(Nc4cccc(Cl)c4)c3c2)cc1N(S(C)(=O)=O)S(C)(=O)=O | 77.4% |
| CC(Br)C(O)c1cc2c(cc1Br)OCO2 (stereo not drawn) | 115% |
| O=S(=O)(NCCCNc1cc(-c2cn(-c3ccccc3)nc2-c2cccc(O)c2)ccn1)c1ccc(Br)cc1 | -5.21% (active) |
| COc1ccc2c(c1)NC(=O)CN2c1nc(C)nc2ccccc12 | 23.5% |
| NC(=O)c1c(NC(=O)c2ccc3c(c2)OCO3)sc2c1CCC(=O)C2 | -57.8% (active) |

System: EKVX NSCLC
Assay: as above
Settings: 10 µM unless noted

| Structure (SMILES) | growth |
| --- | --- |
| C=C1C(=O)O[C@H]2[C@H]1CC/C(COC(=O)NCCc1cccc(OC)c1)=C\CC[C@@]1(C)O[C@@H]21 | 68.3% |
| COc1ccccc1OCC(=O)Nc1sc2c(c1C(N)=O)CCC2 | 99.9% |
| CCc1c(C(=O)Nc2ccc3ccccc3c2)[nH]c(C)c1C(C)=O | 84.3% |
| CCC(=O)Oc1ccc2c(c1)CC[C@@H]1[C@@H]2CC[C@]2(C)C[C@H](OC(=O)CC)C[C@@H]12 | 62.7% |
| COC(=O)CCCCN=Cc1c(O)c(O)c(C(C)C)c2cc(C)c(-c3c(C)cc4c(C(C)C)c(O)c(O)c(C=NCCCCC(=O)OC)c4c3O)c(O)c12 | 14.4% |
| COc1ccc2c(c1)C(C)Cc1c(N(C)C)ncnc1N2C (stereo not drawn) | 41.2% |
| Cc1ccc(S(=O)(=O)OCC(=O)Nc2ccc(C(=O)O)c(O)c2)cc1 | 103% |
| O=C(O)c1ccc(-n2cc(CNc3ccc(C(F)(F)F)cc3)c(-c3ccccc3)n2)cc1 | 91.8% |
| Cc1cc(C(=O)CSc2nc3ccccc3c(=O)[nH]2)c(C)n1C | 94.9% |
| CC/C=C\C[C@H](O)C/C=C1/C(=O)C(Cl)=C[C@@H]1C/C=C\CCCC(=O)OC | -63.2% (active) |
| CCSc1nnc(Nc2ccc(C(C)C)cc2)s1 | 80.5% |
| Cc1ccc2nc(-c3c(N)n[nH]c3CCCO)[nH]c(=O)c2c1 | 103% |
| COc1cc(C(=O)N2CCN(C(=O)c3ccco3)CC2)c(N)cc1OCc1ccccc1 | 94.6% |
| O=C(Nc1cccc(Cl)c1)c1cc([N+](=O)[O-])ccc1O | 60.5% |
| O=C(CNC(=O)c1cccc2ccccc12)Nc1ccccc1Oc1ccccc1 | 26.3% |
| Nc1cccc2c1CN(C1CCC(=O)NC1=O)C2=O (stereo not drawn) | 94.7% |
| Nc1ccc(S(=O)(=O)c2ccc(Cl)cc2)cc1 | 94.7% |
| CNC(=O)c1cc(Oc2ccc3c(c2)sc2nc(-c4ccc(Cl)cc4)cn23)ccn1 | 80.9% |
| Cc1cc(C)c2c(=O)[nH]c(SCC(=O)Nc3cccc(S(=O)(=O)N(C)C)c3)nc2n1 | 93.3% |
| CSc1ccccc1C#C/C=C\C#Cc1ccccc1N1CCCC1=O | 55.3% |

| Structure (SMILES) | growth |
| --- | --- |
| O=S(=O)(NCCCNc1cc(-c2cn(-c3ccccc3)nc2-c2cccc(O)c2)ccn1)c1ccc(Cl)cc1 | 27.6% |
| CC(=O)Oc1cccc(OC(C)=O)c1OC(C)=O | 95.4% |
| C=C1C(=O)O[C@H]2[C@H]1CC/C(COC(=O)NCCc1ccc(Br)cc1)=C\CC[C@@]1(C)O[C@@H]21 | 57.3% |
| O=S=Nc1ccc([N+](=O)[O-])cc1 | 96.9% |
| COc1ccc(N=C2NN=C(c3ccc(F)cc3)CS2)cc1OC | 99% |
| NC(C(=O)O)C(O)c1ccc(OCc2ccccc2)c(OCc2ccccc2)c1 (stereo not drawn) | 104% |
| CC/C=C\C[C@H]1C/C=C2/C(=O)C(Cl)=C[C@@H]2C/C=C\CCCC(=O)O1 | -82% (active) |
| Cc1sc2nc(CSc3nnc(-c4ccco4)o3)[nH]c(=O)c2c1C | 110% |
| O=S(=O)(NCCCNc1cc(-c2cn(-c3ccccc3)nc2-c2cccc(O)c2)ccn1)c1cccc2ccccc12 | 37.5% |
| CN(C)c1nc(N)c(N=O)c(N)n1 | 111% |
| O=C1NC(Cc2c[nH]c3ccccc23)C(=O)N1Cc1ccc(Cl)cc1 (stereo not drawn) | 103% |
| COC(=O)c1ccc(C)cc1 | 98.3% |
| COC(=O)CCCCCN=Cc1c(O)c(O)c(C(C)C)c2cc(C)c(-c3c(C)cc4c(C(C)C)c(O)c(O)c(C=NCCCCCC(=O)OC)c4c3O)c(O)c12 | 21.7% |
| O=S(=O)(NCCCNc1nccc(-c2c(-c3ccc(F)c(O)c3)nc3sccn23)n1)c1ccc(Cl)cc1 | 101% |
| COc1ncc(-c2ccc3ncnc(Nc4cccc(Cl)c4)c3c2)cc1N(S(C)(=O)=O)S(C)(=O)=O | 30% |
| CC(Br)C(O)c1cc2c(cc1Br)OCO2 (stereo not drawn) | 104% |
| O=S(=O)(NCCCNc1cc(-c2cn(-c3ccccc3)nc2-c2cccc(O)c2)ccn1)c1ccc(Br)cc1 | 30.5% |
| COc1ccc2c(c1)NC(=O)CN2c1nc(C)nc2ccccc12 | 30.1% |
| NC(=O)c1c(NC(=O)c2ccc3c(c2)OCO3)sc2c1CCC(=O)C2 | 5.58% (active) |
